# Source: PubChem BioAssay AID1508601 (ICCB-Longwood Screening Facility, Harvard Medical School, 2020)
# Values joined by “and” are separate entries in the source; they are usually repeats but may differ in a detail not shown here. Equal values may be shown once. About 85 (1%) of roughly 5,700 compounds were called active. Cut-off read from the data, not from the text of the source: active = p53-positive nuclei above about 36% (passing the limit was not always enough); inactive = the rest. The full list was thinned out, with actives kept by preference. Where a structure was tested more than once in an assay, its records may differ in their call.
# Experiments:
# [1] = nuclear p53 accumulation, HPV+ cells – imaging, p53-positive nuclei imaging, 24 h, 48 h (AID 1508601); conditions: 24/48 h
# [2] = target: Cellular tumor antigen p53 (Homo sapiens) (UniProt P04637); assay: as above; conditions: 24/48 h, stronger effect = higher value
# [3] = measured here: cell number at 24 h, Library stock concentration: 10 mM
# [4] = measured here: cell number at 48 h, Library stock concentration: 10 mM
# [5] = Library stock concentration: 10 mM
# [6] = measured here: p53 positive nuclei at 24 h, Library stock concentration: 10 mM
# [7] = measured here: cell number at 24 h, concentration not given here
# [8] = measured here: cell number at 48 h, concentration not given here
# [9] = measured here: p53 positive nuclei at 24 h, concentration not given here
# Cellular tumor antigen p53 (Homo sapiens), sequence (P04637 whole entry, looked up): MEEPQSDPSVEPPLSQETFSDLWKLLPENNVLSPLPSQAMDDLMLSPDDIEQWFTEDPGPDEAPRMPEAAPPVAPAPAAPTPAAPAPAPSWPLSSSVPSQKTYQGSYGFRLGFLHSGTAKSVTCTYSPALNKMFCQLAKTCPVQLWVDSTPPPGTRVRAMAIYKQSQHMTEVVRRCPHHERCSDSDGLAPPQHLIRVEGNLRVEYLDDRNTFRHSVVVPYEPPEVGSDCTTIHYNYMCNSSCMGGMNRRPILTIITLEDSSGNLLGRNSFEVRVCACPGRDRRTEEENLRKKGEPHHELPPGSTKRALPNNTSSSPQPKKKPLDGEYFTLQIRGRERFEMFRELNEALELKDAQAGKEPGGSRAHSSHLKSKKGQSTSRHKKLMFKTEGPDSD
structure (smiles),measurement,setting,value
CC1=C(O)C(=O)C=C2C1=CC=C1[C@@]2(C)CC[C@@]2(C)C3C[C@](C)(C(=O)O)CC[C@]3(C)CC[C@]12C (some centres undefined),"nuclei count, normalised","[1]; measured here: cell number at 24 h, Library stock concentration: 46 uM",117%
same,"nuclei count, normalised","[1]; measured here: cell number at 24 h, Library stock concentration: 278 uM",114%
same,"nuclei count, normalised","[1]; measured here: cell number at 24 h, Library stock concentration: 1.67 mM",57.4%
same,"nuclei count, normalised",[1]; [3],47.5%
same,"nuclei count, normalised","[1]; measured here: cell number at 48 h, Library stock concentration: 46 uM",112%
same,"nuclei count, normalised","[1]; measured here: cell number at 48 h, Library stock concentration: 278 uM",104%
same,"nuclei count, normalised","[1]; measured here: cell number at 48 h, Library stock concentration: 1.67 mM",48.7%
same,"nuclei count, normalised",[1]; [4],31.9%
same,"p53-positive nuclei, normalised",[2]; Library stock concentration: 46 uM,0.197% (inactive)
same,"p53-positive nuclei, normalised",[2]; Library stock concentration: 278 uM,0.188% (inactive)
same,"p53-positive nuclei, normalised",[2]; Library stock concentration: 1.67 mM,8.51% (inactive)
same,"p53-positive nuclei, normalised",[2]; [5],26.6% (inactive)
same,"p53-positive nuclei, normalised","[2]; measured here: p53 positive nuclei at 24 h, Library stock concentration: 46 uM",-0.0305%
same,"p53-positive nuclei, normalised","[2]; measured here: p53 positive nuclei at 24 h, Library stock concentration: 278 uM",-0.0276%
same,"p53-positive nuclei, normalised","[2]; measured here: p53 positive nuclei at 24 h, Library stock concentration: 1.67 mM",9.81%
same,"p53-positive nuclei, normalised",[2]; [6],29.3%
CC1=C(O)C(=O)C=C2C1=CC=C1[C@@]2(C)CCC2(C)C3C[C@](C)(C(=O)O)CC[C@]3(C)CC[C@]12C (some centres undefined),"nuclei count, normalised","[1]; measured here: cell number at 24 h, Library stock concentration: 80 uM",94.9%
same,"nuclei count, normalised","[1]; measured here: cell number at 24 h, Library stock concentration: 400 uM",109%
same,"nuclei count, normalised","[1]; measured here: cell number at 24 h, Library stock concentration: 2 mM",92%
same,"nuclei count, normalised",[1]; [3],46.3%
same,"nuclei count, normalised","[1]; measured here: cell number at 48 h, Library stock concentration: 80 uM",95.5%
same,"nuclei count, normalised","[1]; measured here: cell number at 48 h, Library stock concentration: 400 uM",109%
same,"nuclei count, normalised","[1]; measured here: cell number at 48 h, Library stock concentration: 2 mM",91.7%
same,"nuclei count, normalised",[1]; [4],28.8%
same,"p53-positive nuclei, normalised",[2]; Library stock concentration: 80 uM,0.0324% (inactive)
same,"p53-positive nuclei, normalised",[2]; Library stock concentration: 400 uM,0.159% (inactive)
same,"p53-positive nuclei, normalised",[2]; Library stock concentration: 2 mM,0.635% (inactive)
same,"p53-positive nuclei, normalised",[2]; [5],9.53% (inactive)
same,"p53-positive nuclei, normalised","[2]; measured here: p53 positive nuclei at 24 h, Library stock concentration: 80 uM",0.113%
same,"p53-positive nuclei, normalised","[2]; measured here: p53 positive nuclei at 24 h, Library stock concentration: 400 uM",0.398%
same,"p53-positive nuclei, normalised","[2]; measured here: p53 positive nuclei at 24 h, Library stock concentration: 2 mM",0.116%
same,"p53-positive nuclei, normalised",[2]; [6],10.2%
CC1=C(O)C(=O)C=C2C1=CC=C1[C@@]2(C)CC[C@@]2(C)[C@@H]3C[C@](C)(C(=O)O)CC[C@]3(C)CC[C@]12C,"nuclei count, normalised",[1]; [7],88.7% and 27%
same,"nuclei count, normalised",[1]; [8],109% and 15.7%
same,"p53-positive nuclei, normalised",[2]; concentration not given here,0.0329% (inactive) and 96.6% (active)
same,"p53-positive nuclei, normalised",[2]; [9],0.225% and 93.4%
CCCCCCCCCCCC[N+](C)(C)CCOc1ccccc1,"nuclei count, normalised","[1]; measured here: cell number at 24 h, Library stock concentration: 3.33 mM",115%
same,"nuclei count, normalised","[1]; measured here: cell number at 48 h, Library stock concentration: 3.33 mM",110%
same,"p53-positive nuclei, normalised",[2]; Library stock concentration: 3.33 mM,-0.174% (inactive)
same,"p53-positive nuclei, normalised","[2]; measured here: p53 positive nuclei at 24 h, Library stock concentration: 3.33 mM",-0.284%
CCCCC/C=C\C/C=C\C/C=C\C/C=C\CCCCOC(CO)CO,"nuclei count, normalised",[1]; [7],104%
same,"nuclei count, normalised",[1]; [8],111%
same,"p53-positive nuclei, normalised",[2]; concentration not given here,0.099% (inactive)
same,"p53-positive nuclei, normalised",[2]; [9],0.34%
